Measured values taken from PubChem BioAssay (Tox21).
Values joined by “and” are separate entries in the source; they are usually repeats but may differ in a detail not shown here. Equal entries are not always repeated. Records with an inconclusive call do not appear. Entries that show only a call come without a potency. A structure can be active in one record and inactive in another. Active and inactive are the calls of the source. Unless noted, calls come from the whole dose curve; as a rule, active = well fitted curve in the direction sought with a large enough effect in the repeat runs; inconclusive = weak or mixed curves; inactive = no such curve, though single readings can be large; an effect the other way counts as inactive or inconclusive.

Legend:
[1] = qHTS assay to identify small molecule antagonists of the peroxisome proliferator-activated receptor delta (PPARd) signaling pathway - cell viability counter screen (AID 743213); note: nearly all actives have a fitted effect of over 50% in size; note: potency is the fitted concentration of half-maximal effect
Method in brief: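 Agonist-stimulated (L165041, 300 nM final) HEK293H PPARd UAS-bla cells are exposed to compounds for 17 h at 37 C, and ATP-based luminescence (CellTiter-Glo) from the same wells reports cytotoxicity.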

[2] = qHTS assay to identify small molecule agonists of the farnesoid-X-receptor (FXR) signaling pathway - cell viability counter screen (AID 743218); note: nearly all actives have a fitted effect of over 45% in size; note: potency is the fitted concentration of half-maximal effect
Method in brief: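 Readout: CellTiter-Glo luminescence, 30 min RT, multiplexed after the FXR-bla FRET reading. HEK 293T FXR-UAS-bla cells received compound 5 h post-plating and were incubated 16 h at 37 C.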

[3] = qHTS assay to identify small molecule antagonists of the farnesoid-X-receptor (FXR) signaling pathway - cell viability counter screen (AID 743221; active = well fitted cell-killing curve with a large enough effect in the repeat runs, not every such curve was filed as active; note: nearly all actives have a fitted effect of over 50% in size)
Method in brief: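 Luminescence from CellTiter-Glo measures cytotoxicity in GeneBLAzer FXR-UAS-bla HEK 293T cells. Cells were exposed to compounds with 50 uM chenodeoxycholic acid (final) for 16 h at 37 C, in wells also used for the reporter readout.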

[4] = biological target: Vitamin D3 receptor (Homo sapiens) (UniProt P11473); assay: qHTS assay to identify small molecule agonists of the vitamin D receptor (VDR) signaling pathway (AID 743222; calls by dose curve)
Vitamin D3 receptor (Homo sapiens), sequence (P11473 whole entry, looked up): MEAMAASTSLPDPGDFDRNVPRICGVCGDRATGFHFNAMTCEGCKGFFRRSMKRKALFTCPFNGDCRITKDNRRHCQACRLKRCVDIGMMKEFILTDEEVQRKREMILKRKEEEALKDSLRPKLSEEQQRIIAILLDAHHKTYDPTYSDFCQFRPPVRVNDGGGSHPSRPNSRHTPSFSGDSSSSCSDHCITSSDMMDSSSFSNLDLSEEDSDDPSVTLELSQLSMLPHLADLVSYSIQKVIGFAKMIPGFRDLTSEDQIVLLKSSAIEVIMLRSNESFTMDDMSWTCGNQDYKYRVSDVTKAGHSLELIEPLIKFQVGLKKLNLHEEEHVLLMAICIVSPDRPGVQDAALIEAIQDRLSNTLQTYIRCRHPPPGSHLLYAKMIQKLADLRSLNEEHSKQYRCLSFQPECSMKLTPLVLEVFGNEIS
Method in brief: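 Following 4 h attachment at 37C, VDR-bla cells (2,000 per well) received DMSO-dissolved compounds or controls. After 16 h incubation, LiveBLAzer B/G FRET substrate was added and fluorescence read 2 h later at room temperature.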

[5] = biological target: Vitamin D3 receptor (Homo sapiens) (UniProt P11473); assay: qHTS assay to identify small molecule antagonists of the vitamin D receptor (VDR) signaling pathway (AID 743223; active = well fitted inhibition curve with a large enough effect in the signal ratio in the repeat runs, not every such curve was filed as active; the % refers to the signal ratio)
Method in brief: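 Antagonist mode uses 1alpha,25-dihydroxyvitamin D3 at 3 nM final as stimulus. VDR-bla cells receive compounds in DMSO, incubate 16 h at 37C, then a beta-lactamase FRET substrate for 2 h at room temperature before fluorescence measurement.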

[6] = qHTS assay to identify small molecule agonists of the vitamin D receptor (VDR) signaling pathway - cell viability counter screen (AID 743224); note: series mostly up to about 63 µM; nearly all actives have a fitted effect of over 50% in size
Method in brief: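 In parallel with the bla FRET readout, cytotoxicity toward VDR-bla cells after 16 h compound exposure was assessed by CellTiter-Glo, with luminescence recorded after a 30 min room-temperature incubation.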

[7] = qHTS assay to identify small molecule antagonists of the vitamin D receptor (VDR) signaling pathway - cell viability counter screen (AID 743225); note: nearly all actives have a fitted effect of over 50% in size; note: potency is the fitted concentration of half-maximal effect
Method in brief: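 Read-out: CellTiter-Glo luminescence measured 30 min after reagent addition at room temperature. Cells were VDR-bla HEK 293T exposed 16 h at 37C, 5% CO2, to compound with 3 nM final calcitriol agonist.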

[8] = qHTS assay to identify small molecule agonists of the NFkB signaling pathway - cell viability counter screen (AID 1159515; calls by dose curve; note: series mostly up to about 61 µM; nearly all actives have a fitted effect of over 55% in size)
Method in brief: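 Plate 2,000 NFkB-bla ME-180 cells/well; incubate overnight. Add compounds, 5 hr at 37 C. Add FRET substrate, 1.5 hr RT. Add CellTiter-Glo, 30 min RT; read luminescence.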

[9] = qHTS assay to identify small molecule agonists of the endoplasmic reticulum stress response signaling pathway (AID 1159516; active = well fitted activation curve with a large enough effect in the signal ratio in the repeat runs, not every such curve was filed as active; the % refers to the signal ratio)
Method in brief: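 Beta-lactamase expression from the ER stress response element in HeLa reporter cells is quantified with the LiveBLAzer B/G FRET substrate, read at 405 nm excitation after 2 hr at room temperature, following 5 hr compound treatment at 37 C.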

[10] = qHTS assay to identify small molecule agonists of the endoplasmic reticulum stress response signaling pathway - cell viability counter screen (AID 1159517; calls by dose curve)
Method in brief: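 Steps: seed 1,500 ESRE-bla HeLa cells per well; incubate overnight at 37 C, 5% CO2; add compounds in DMSO for 5 hr; run FRET substrate 2 hr RT; add CellTiter-Glo, wait 30 min, read luminescence.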

[11] = qHTS assay to identify small molecule antagonists of the retinoid-related orphan receptor gamma (ROR-gamma) signaling pathway - cell viability counter screen (AID 1159520); note: nearly all actives have a fitted effect of over 50% in size
Method in brief: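 Tet-on ROR gamma CHO cells were given compounds for 2 hr, then doxycycline hyclate at 1 uM final, and incubated 16 hr at 37 C. Viability was measured as ATP content by CellTiter-Glo luminescence.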

[12] = qHTS assay to identify small molecule agonists of the AP-1 signaling pathway - cell viability counter screen (AID 1159525; calls by dose curve; note: nearly all actives have a fitted effect of over 55% in size; note: potency is the fitted concentration of half-maximal effect)
Method in brief: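 Same-well cytotoxicity counter screen of the Tox21 10K library in ME-180 cells. The readout is ATP-dependent luminescence after 5 h compound treatment. Data are normalised to DMSO and tetra n-octyl ammonium bromide controls.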

[13] = qHTS assay to identify small molecule agonists of the AP-1 signaling pathway (AID 1159526; calls by dose curve)
[14] = biological target: Retinoic acid receptor RXR-alpha (Homo sapiens) (UniProt P19793); assay: qHTS assay to identify small molecule agonists of the RXR signaling pathway (AID 1159527; calls by dose curve; note: nearly all actives have a fitted effect of over 35% in size)
Retinoic acid receptor RXR-alpha (Homo sapiens), sequence (P19793 whole entry, looked up): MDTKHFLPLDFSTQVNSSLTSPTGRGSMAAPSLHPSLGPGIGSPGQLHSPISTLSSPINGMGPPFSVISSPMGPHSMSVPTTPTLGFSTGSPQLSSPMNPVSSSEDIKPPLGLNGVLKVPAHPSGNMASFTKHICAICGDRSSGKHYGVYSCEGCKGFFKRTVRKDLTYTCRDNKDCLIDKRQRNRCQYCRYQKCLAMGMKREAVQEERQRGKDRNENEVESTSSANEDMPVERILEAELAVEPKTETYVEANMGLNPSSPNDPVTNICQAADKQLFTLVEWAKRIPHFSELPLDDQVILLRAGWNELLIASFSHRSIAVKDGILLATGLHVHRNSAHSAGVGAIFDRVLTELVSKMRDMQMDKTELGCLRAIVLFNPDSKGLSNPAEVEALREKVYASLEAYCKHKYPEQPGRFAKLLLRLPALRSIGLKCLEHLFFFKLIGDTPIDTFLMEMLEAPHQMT
Method in brief: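 Read-out: beta-lactamase FRET ratio (405 nm excitation, 460 and 530 nm emission) after 2 hr substrate loading at room temperature. Cells were RXR-alpha-UAS-bla HEK 293T treated with compounds for 16 hr in 2% charcoal-stripped FBS medium.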

[15] = qHTS assay to identify small molecule agonists of the RXR signaling pathway - cell viability counter screen (AID 1159529); note: nearly all actives have a fitted effect of over 50% in size; note: potency is the fitted concentration of half-maximal effect
Method in brief: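 HEK 293T RXRa-bla cells, 2% CS-FBS; 5 h settle; cpd 16 h 37 C, 5% CO2; CellTiter-Glo 30 min RT, luminescence. Tetraoctyl ammonium bromide as positive control.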

[16] = qHTS assay to identify small molecule antagonists of the retinoid acid receptor (RAR) signaling pathway - cell viability counter screen (AID 1159551); note: nearly all actives have a fitted effect of over 35% in size
Method in brief: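 Viability of C3RL4 cells is quantified from ATP by luminescence after 6 h treatment at 37 C with compounds and 1 uM retinol.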

[17] = biological target: Nuclear receptor ROR-gamma (Homo sapiens) (UniProt P51449); assay: qHTS assay to identify small molecule antagonists of the retinoid-related orphan receptor gamma (ROR-gamma) signaling pathway (AID 1159521)
Method in brief: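 CHO Tet-on RORγ, RORE-luc reporter. Cpd 2 h pre-incubation, then dox hyclate 1 uM final, 16 h, 37 C/5% CO2. ONE-Glo luminescence; decrease = antagonist.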

| SMILES | Potency [1] | Potency [2] | Potency [3] | outcome [4] | Potency [5] | Potency [6] | Potency [7] | Potency [8] | outcome [9] | Potency [10] | Potency [11] | Potency [12] | Potency [13] | Potency [14] | Potency [15] | Potency [16] | Potency [17] |
| --- | --- | --- | --- | --- | --- | --- | --- | --- | --- | --- | --- | --- | --- | --- | --- | --- | --- |
| N#CS | inactive | inactive | inactive | inactive | inactive | inactive | inactive | inactive | inactive | inactive | inactive | inactive | inactive | inactive | inactive | inactive |  |
| CC[N+]1(C)CCCC1 | inactive | inactive | inactive |  |  | inactive | inactive | inactive | inactive | inactive | inactive | inactive | inactive | inactive | inactive | inactive | inactive |
| CCCC[n+]1cccc(C)c1 | inactive | inactive | inactive |  |  | inactive | inactive | inactive | inactive | inactive | inactive | inactive | inactive | inactive | inactive | inactive | inactive |
| CN(C)[C@@H]1C(=O)C(C(N)=O)=C(O)[C@@]2(O)C(=O)C3=C(O)c4c(O)cccc4[C@@](C)(O)[C@H]3[C@H](O)[C@@H]12 | inactive | inactive | inactive |  |  | inactive | inactive | inactive | inactive | inactive | inactive | inactive | inactive | inactive | inactive | inactive |  |
| CC(=O)O | inactive | inactive | inactive |  |  | inactive | inactive | inactive | inactive | inactive | inactive | inactive | inactive | inactive | inactive | inactive |  |
| O=c1nc(O)n(Cl)c(=O)n1Cl | inactive | inactive | inactive |  |  | inactive | inactive | inactive | inactive | inactive | inactive | inactive | inactive | inactive | inactive | inactive | inactive |
| CCCCCCCCCCCCOS(=O)(=O)O | 38.9 µM (active) and inactive | 49 µM (active) and 24.5 µM (active) and inactive | inactive |  |  | inactive | 34.7 µM (active) and inactive | inactive | inactive | inactive | inactive | 55 µM (active) and inactive | inactive | inactive | 34.7 µM (active) and 21.9 µM (active) and inactive | inactive |  |
| O=C(O)CC(O)(CC(=O)O)C(=O)O | inactive | inactive | inactive | inactive | inactive | inactive | inactive | inactive | inactive | inactive | inactive | inactive | inactive | inactive | inactive | inactive |  |
